This passage reports inhibition results from PubChem BioAssay AID463215 (Sanford-Burnham Center for Chemical Genomics, 2010).

In all, about 4,600 compounds went through this assay and about 2,900 (63%) were called active.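 Rule for the calls: active = inhibition of yeast growth at or above a set limit in either of two replicates at 10 µM; inactive = the rest.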 The set was probably picked from earlier hits. The entries come from a sample that favours actives as a whole.

This assay can be described thus: TIM10 isogenic control strain growth inhibition – single concentration, luminescence, S. cerevisiae, counter-screen for tim10-1 synthetic lethality project, confirmation (AID 463215).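 Note: isogenic wild-type TIM10 control yeast grown in succinate dextrose medium; this counterscreen used the strain with wild-type TIM10; 0% = yeast with DMSO and 100% = medium wells lacking yeast.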 The conditions noted are these: BacTiter-Glo luminescence, 24 h, at 10 µM, hits give high values. (Counterscreens check selectivity or assay interference.)
On to `Cc1ccc(-c2nc3ccccc3c(=O)n2-c2ccc(Br)cn2)cc1`, for which the inhibition was 46.5% (active).

In the case of `C/C(=N/O)c1ccc2ccc3ccccc3c2c1`, the inhibition is 42.5% (active).

For the molecule `COc1cccc(N2C(=O)NC(=O)/C(=C\c3ccc([N+](=O)[O-])s3)C2=O)c1`, the inhibition was 39.2% (active).

As to `O=C1NC(=O)N(c2ccccc2)C(=O)/C1=C/c1ccc([N+](=O)[O-])s1`, the inhibition is 40% (active).

Take `Cc1cc2ccccn2c1C(C[N+](=O)[O-])c1c(F)cccc1Cl` (stereo not given): the inhibition was 36.1% (active).

The term inhibition denotes the percentage by which the read-out fell short of the control.
